Test results taken from PubChem BioAssay AID1159580 (chemical genetic matrix, 2015).
Among all 5,500 compounds or so, about 2,000 (36%) were called active. Roughly 18% stayed inconclusive and do not appear here. No stated cut-off is given here; in the data, active means normalized growth mostly below about 0.91 (no sharp cut-off); inconclusive means no clear call, values can overlap the other calls; inactive means mostly above about 0.92. The list shows a part of the results.

Test: chemical genetic growth profiling, strain panel (AID 1159580);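 further: tested at 20 µM; growth read once vehicle control cultures reached saturation at 30 °C; 1 = growth at the plate median or of vehicle wells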
Settings: growth OD

Measured: normalized growth

CCCC(=O)Nc1ccc(OCC(O)CNC(C)C)c(C(C)=O)c1 (configuration not stated)
inactive: S. cerevisiae deletion strains, locus YJR075W, strain HOC1, stronger effect = lower value 1.03 | S. cerevisiae deletion strains, locus YKL009W, strain mrt4, stronger effect = lower value 1.02 | S. cerevisiae deletion strains, locus YKL068W, stronger effect = lower value 1.02 | S. cerevisiae deletion strains, locus YKL085W, strain MDH1 (second series), stronger effect = lower value 1.01 | S. cerevisiae deletion strains, locus YKL085W, strain MDH1, stronger effect = lower value 1.01 | S. cerevisiae deletion strains, locus YKL160W, strain elf1, stronger effect = lower value 1.02 | S. cerevisiae deletion strains, locus YKL190W, strain CNB1, stronger effect = lower value 1.01 | S. cerevisiae deletion strains, locus YKR001C, strain vps1, stronger effect = lower value 1.04 | S. cerevisiae deletion strains, locus YKR026C, strain gcn3, stronger effect = lower value 1.01 | S. cerevisiae deletion strains, locus YKR091W, strain srl3, stronger effect = lower value 1 | S. cerevisiae deletion strains, locus YLL001W, strain dnm1, stronger effect = lower value 1.02 | S. cerevisiae deletion strains, locus YLL026W, stronger effect = lower value 1.01 | S. cerevisiae deletion strains, locus YLL041C, strain sdh2, stronger effect = lower value 1.01 | S. cerevisiae deletion strains, locus YLR027C, strain aat2, stronger effect = lower value 1.01 | S. cerevisiae deletion strains, locus YLR039C, strain RIC1, stronger effect = lower value 1.06 | S. cerevisiae deletion strains, locus YLR058C, strain SHM2, stronger effect = lower value 1.01 | S. cerevisiae deletion strains, locus YLR102C, strain apc9, stronger effect = lower value 1.01 | S. cerevisiae deletion strains, locus YLR113W, strain HOG1, stronger effect = lower value 0.999 | S. cerevisiae deletion strains, locus YLR221C, strain rsa3, stronger effect = lower value 1.01 | S. cerevisiae deletion strains, locus YLR258W, strain gsy2, stronger effect = lower value 1.02 | S. cerevisiae deletion strains, locus YLR262C, strain YPT6 (second series), stronger effect = lower value 1.02 | S. cerevisiae deletion strains, locus YLR262C, strain YPT6, stronger effect = lower value 1.02 | S. cerevisiae deletion strains, locus YLR268W, strain sec22, stronger effect = lower value 1.05 | S. cerevisiae deletion strains, locus YLR320W, strain mms22, stronger effect = lower value 1 | S. cerevisiae deletion strains, locus YLR330W, strain CHS5, stronger effect = lower value 1.01 | S. cerevisiae deletion strains, locus YLR342W, strain FKS1 (second series), stronger effect = lower value 1 | S. cerevisiae deletion strains, locus YLR342W, strain FKS1, stronger effect = lower value 1.01 | S. cerevisiae deletion strains, locus YLR357W, strain rsc2, stronger effect = lower value 0.97 | S. cerevisiae deletion strains, locus YLR370C, strain arc18, stronger effect = lower value 1.02 | S. cerevisiae deletion strains, locus YLR371W, strain rom2, stronger effect = lower value 1.02 | S. cerevisiae deletion strains, locus YLR384C, strain iki3, stronger effect = lower value 1.01 | S. cerevisiae deletion strains, locus YLR418C, strain cdc73, stronger effect = lower value 1.05 | S. cerevisiae deletion strains, locus YML016C, strain PPZ1, stronger effect = lower value 1.01 | S. cerevisiae deletion strains, locus YML032C, strain rad52, stronger effect = lower value 1.02 | S. cerevisiae deletion strains, locus YML120C, strain ndi1, stronger effect = lower value 0.999 | S. cerevisiae deletion strains, locus YML124C, strain tub3, stronger effect = lower value 1.02 | S. cerevisiae deletion strains, locus YMR058W, strain fet3, stronger effect = lower value 1 | S. cerevisiae deletion strains, locus YMR078C, strain ctf18, stronger effect = lower value 1.02 | S. cerevisiae deletion strains, locus YMR125W, strain sto1, stronger effect = lower value 1 | S. cerevisiae deletion strains, locus YMR129W, stronger effect = lower value 1.01 | S. cerevisiae deletion strains, locus YMR205C, strain PFK2, stronger effect = lower value 1 | S. cerevisiae deletion strains, locus YMR223W, strain ubp8, stronger effect = lower value 1 | S. cerevisiae deletion strains, locus YMR231W, strain pep5, stronger effect = lower value 1.02 | S. cerevisiae deletion strains, locus YMR263W, strain SAP30, stronger effect = lower value 1.02 | S. cerevisiae deletion strains, locus YMR307W, strain GAS1, stronger effect = lower value 1.03 | S. cerevisiae deletion strains, locus YNL067W, strain RPL9B, stronger effect = lower value 1.03 | S. cerevisiae deletion strains, locus YNL071W, strain lat1, stronger effect = lower value 1.02 | S. cerevisiae deletion strains, locus YNL128W, strain TEP1, stronger effect = lower value 1.01 | S. cerevisiae deletion strains, locus YNL153C, strain GIM3, stronger effect = lower value 1.02 | S. cerevisiae deletion strains, locus YNL183C, strain NPR1, stronger effect = lower value 0.97 | S. cerevisiae deletion strains, locus YNL209W, strain ssb2, stronger effect = lower value 1.04 | S. cerevisiae deletion strains, locus YNL233W, strain BNI4, stronger effect = lower value 1.01 | S. cerevisiae deletion strains, locus YNL248C, strain rpa49, stronger effect = lower value 1.03 | S. cerevisiae deletion strains, locus YNL250W, strain rad50, stronger effect = lower value 1.01 | S. cerevisiae deletion strains, locus YNL271C, strain bni1, stronger effect = lower value 1.02 | S. cerevisiae deletion strains, locus YNL298W, strain CLA4, stronger effect = lower value 1.02 | S. cerevisiae deletion strains, locus YNL307C, strain MCK1, stronger effect = lower value 1.02 | S. cerevisiae deletion strains, locus YNL322C, strain KRE1 (second series), stronger effect = lower value 1.03 | S. cerevisiae deletion strains, locus YNL322C, strain KRE1, stronger effect = lower value 1.01 | S. cerevisiae deletion strains, locus YNR049C, strain mso1, stronger effect = lower value 1.01 | S. cerevisiae deletion strains, locus YNR052C, strain pop2, stronger effect = lower value 1.02 | S. cerevisiae deletion strains, locus YOL006C, strain TOP1, stronger effect = lower value 1.07 | S. cerevisiae deletion strains, locus YOL012C, strain htz1 0.744 | S. cerevisiae deletion strains, locus YOL147C, strain pex11, stronger effect = lower value 1.02 | S. cerevisiae deletion strains, locus YOR001W, strain rrp6, stronger effect = lower value 1.01 | S. cerevisiae deletion strains, locus YOR061W, strain CKA2, stronger effect = lower value 1.01 | S. cerevisiae deletion strains, locus YOR069W, strain VPS5, stronger effect = lower value 1.01 | S. cerevisiae deletion strains, locus YOR070C, strain gyp1, stronger effect = lower value 1.02 | S. cerevisiae deletion strains, locus YOR080W, strain dia2, stronger effect = lower value 1.02 | S. cerevisiae deletion strains, locus YOR083W, strain WHI5, stronger effect = lower value 0.988 | S. cerevisiae deletion strains, locus YOR106W, strain vam3, stronger effect = lower value 1.03 | S. cerevisiae deletion strains, locus YOR136W, strain idh2, stronger effect = lower value 1.01 | S. cerevisiae deletion strains, locus YOR144C, strain elg1, stronger effect = lower value 1.02 | S. cerevisiae deletion strains, locus YOR184W, strain ser1, stronger effect = lower value 1.03 | S. cerevisiae deletion strains, locus YOR231W, strain MKK1, stronger effect = lower value 0.993 | S. cerevisiae deletion strains, locus YOR265W, strain rbl2, stronger effect = lower value 1.02 | S. cerevisiae deletion strains, locus YOR270C, strain vph1, stronger effect = lower value 1.07 | S. cerevisiae deletion strains, locus YOR290C, strain snf2, stronger effect = lower value 1.05 | S. cerevisiae deletion strains, locus YOR316C, strain cot1, stronger effect = lower value 1.02 | S. cerevisiae deletion strains, locus YPL051W, strain arl3, stronger effect = lower value 1 | S. cerevisiae deletion strains, locus YPL055C, strain LGE1, stronger effect = lower value 1.07 | S. cerevisiae deletion strains, locus YPL078C, strain atp4, stronger effect = lower value 1.03 | S. cerevisiae deletion strains, locus YPL106C, strain sse1, stronger effect = lower value 1.02 | S. cerevisiae deletion strains, locus YPL240C, strain hsp82, stronger effect = lower value 1.03 | S. cerevisiae deletion strains, locus YPL241C, strain CIN2, stronger effect = lower value 1.01 | S. cerevisiae deletion strains, locus YPL256C, strain CLN2, stronger effect = lower value 0.992 | S. cerevisiae deletion strains, locus YPR119W, strain clb2, stronger effect = lower value 1.01 | S. cerevisiae deletion strains, locus YPR141C, strain kar3, stronger effect = lower value 1.01 | S. cerevisiae deletion strains, locus YPR163C, strain tif3, stronger effect = lower value 1.02 | S. cerevisiae deletion strains, locus YPR167C, strain met16, stronger effect = lower value 1.01 | S. cerevisiae deletion strains, strain wtn01, stronger effect = lower value 1.03 | S. cerevisiae strains, strain wild type, stronger effect = lower value 1.02
